Measured values taken from PubChem BioAssay (EPA / NIEHS).
Active and inactive are the calls of the source. The calls were made as follows: active = hit-call score of the fitted dose curve at least 0.9, where 1 is the maximum; inactive = score below 0.9.

Tests used:
[1] = APR_HepG2_MitoMembPot_72hr: Apredica 72-hour HepG2 Assay for Mitochondrial Membrane Potential (AID 2282917); settings: imaging, actives raise or lower the signal
Summary of the method: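 HepG2 cells dosed 72 hr with compound at 0.39–200 uM in duplicate, 0.5% v/v DMSO final. Mitochondria stained with 250 nM MitoTracker Red CMXRos for 30 min before formaldehyde fixation, imaged by high-content fluorescence; bidirectional fit versus DMSO.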

[2] = APR_HepG2_MicrotubuleCSK_72hr: Apredica 72-hour HepG2 Assay for Microtubule CSK Stabilty (AID 2282919); settings: HepG2 microtubule cytoskeleton, high-content imaging, actives raise or lower the signal
Summary of the method: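 HepG2 cells were exposed 72 hr to compound at 0.39–200 uM in duplicate (0.5% DMSO final), then fixed and permeabilized. Alpha-tubulin immunofluorescence was imaged by high-content microscopy, with bidirectional fitting against DMSO and taxol as positive control.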

[3] = APR_HepG2_StressKinase_72hr: Apredica 72-hour HepG2 Assay for Stress Kinase (AID 2282921); settings: HepG2 stress kinase (phospho-c-Jun) imaging, actives raise or lower the signal
Summary of the method: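 Dose 0.39–200 uM (10 pts, duplicate), 0.5% DMSO; 72 h; fix 3.7% formaldehyde 30 min RT; Triton permeabilize; anti-phospho-c-Jun/Cy3 + Hoechst 60 min RT; image 20x; fit gain/loss vs DMSO.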

[4] = APR_HepG2_StressKinase_24hr: Apredica 24-hour HepG2 Assay for Stress Kinase (AID 2282922); settings: HepG2 stress kinase (phospho-c-Jun) imaging, actives raise or lower the signal
Summary of the method: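 HepG2 cells exposed 24 h to 0.39–200 uM compound in duplicate (0.5% v/v DMSO final). Cells fixed in 3.7% formaldehyde, permeabilized and immunostained for phospho-c-Jun; read by high-content fluorescence imaging, fitted bidirectionally against DMSO.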

[5] = APR_HepG2_NuclearSize_72hr: Apredica 72-hour HepG2 Assay for Nuclear Size (AID 2282925); settings: high-content imaging, actives raise or lower the signal
Summary of the method: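 HepG2 cells dosed 72 h at 0.39–200 uM (10 concentrations, duplicate) in 0.5% v/v DMSO final. Fixed, Hoechst 33342-stained nuclei imaged; nuclear diameter measured by automated image analysis. Bidirectional fit versus DMSO.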

[6] = target: CCAAT/enhancer-binding protein beta (Homo sapiens) (UniProt P17676); experiment: ATG_C_EBP_CIS: Attagene CIS-FACTORIAL HepG2 Assay for human CCAAT/Enhancer Binding Protein (C/EBP) beta (AID 2282927); settings: HepG2 Attagene cis-factorial transcription factor reporter; actives raise or lower the signal
CCAAT/enhancer-binding protein beta (Homo sapiens), sequence (P17676 whole entry, looked up): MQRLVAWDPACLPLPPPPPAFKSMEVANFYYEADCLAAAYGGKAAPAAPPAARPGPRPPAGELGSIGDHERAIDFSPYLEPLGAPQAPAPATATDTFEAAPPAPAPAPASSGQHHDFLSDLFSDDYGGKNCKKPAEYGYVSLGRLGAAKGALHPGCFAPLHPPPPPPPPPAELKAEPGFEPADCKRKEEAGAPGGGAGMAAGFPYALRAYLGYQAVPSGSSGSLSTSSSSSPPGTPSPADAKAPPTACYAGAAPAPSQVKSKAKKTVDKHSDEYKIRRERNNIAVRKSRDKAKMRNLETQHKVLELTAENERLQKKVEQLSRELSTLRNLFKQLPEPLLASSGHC
Summary of the method: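 HepG2 transiently transfected with multiplexed reporter units under cis-regulatory promoters reporting endogenous C/EBPb activity. After 24 h exposure, reporter mRNA assayed by RT-PCR, fluorescent labelling, HpaI digestion and capillary electrophoresis; bidirectional fitting versus DMSO.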

[7] = ATG_CMV_CIS: Attagene CIS-FACTORIAL HepG2 Assay for human CMV (Internal Marker) (AID 2282928); settings: HepG2 CMV promoter reporter, transcription factor profiling; actives raise or lower the signal;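 also: endpoint acts as a background internal control marker rather than a target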
Summary of the method: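 HepG2 cells transiently transfected with multiple cis-regulated reporter units; 24 h compound exposure. Reporter mRNA quantified by RT-PCR, 6-FAM primer-extension labeling, HpaI digestion and capillary electrophoresis; bidirectional fitting against DMSO baseline.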

[8] = ATG_DR4_LXR_CIS: Attagene CIS-FACTORIAL HepG2 Assay for human Liver X Receptor (LXR), DR4 submotif (AID 2282929); settings: HepG2 Attagene DR4 cis-reporter, mRNA transcription; actives raise or lower the signal
Summary of the method: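 HepG2 cells transiently transfected with cis-promoter-driven multiplexed reporter units (DR4 element) were dosed for 24 h. Reporter mRNA was quantified by RT-PCR, fluorescent primer extension, HpaI digestion and capillary electrophoresis; bidirectional fitting versus DMSO baseline.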

[9] = target: Aryl hydrocarbon receptor (Homo sapiens) (UniProt P35869); experiment: ATG_Ahr_CIS: Attagene CIS-FACTORIAL HepG2 Assay for human Aryl Hydrocarbon Receptor (Ahr) (AID 2282930); settings: HepG2 AhR cis-factorial reporter transcription; actives raise or lower the signal
Aryl hydrocarbon receptor (Homo sapiens), sequence (P35869 whole entry, looked up): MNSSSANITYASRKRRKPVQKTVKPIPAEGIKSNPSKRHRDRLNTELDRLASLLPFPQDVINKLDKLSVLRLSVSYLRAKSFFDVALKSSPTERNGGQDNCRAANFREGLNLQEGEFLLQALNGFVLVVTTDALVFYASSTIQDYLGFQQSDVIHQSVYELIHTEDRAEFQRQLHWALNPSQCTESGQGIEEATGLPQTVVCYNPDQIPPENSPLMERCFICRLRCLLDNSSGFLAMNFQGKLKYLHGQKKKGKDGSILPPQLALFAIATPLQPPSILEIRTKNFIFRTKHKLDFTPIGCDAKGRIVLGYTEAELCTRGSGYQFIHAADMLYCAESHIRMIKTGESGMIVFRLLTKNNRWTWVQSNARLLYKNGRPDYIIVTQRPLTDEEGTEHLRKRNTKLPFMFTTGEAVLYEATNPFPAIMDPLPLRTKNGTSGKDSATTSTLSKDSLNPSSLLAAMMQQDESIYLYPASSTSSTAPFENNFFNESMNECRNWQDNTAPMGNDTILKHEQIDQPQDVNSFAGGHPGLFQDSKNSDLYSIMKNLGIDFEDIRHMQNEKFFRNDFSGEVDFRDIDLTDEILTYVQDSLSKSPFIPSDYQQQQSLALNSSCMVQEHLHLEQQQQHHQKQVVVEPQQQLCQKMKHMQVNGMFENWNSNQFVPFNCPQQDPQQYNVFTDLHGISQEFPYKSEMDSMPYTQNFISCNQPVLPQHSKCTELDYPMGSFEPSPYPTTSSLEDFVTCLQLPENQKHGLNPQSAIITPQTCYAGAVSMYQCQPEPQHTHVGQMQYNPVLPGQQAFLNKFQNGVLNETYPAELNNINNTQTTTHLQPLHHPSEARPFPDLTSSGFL
Summary of the method: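 HepG2 cells transiently transfected with cis-element-driven multiplexed reporter units; endogenous AhR activity read as reporter mRNA 24 h after dosing, via RT-PCR, 6-FAM labelling, HpaI digestion and capillary electrophoresis. Bidirectional fit relative to DMSO.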

[10] = ATG_AP_1_CIS: Attagene CIS-FACTORIAL HepG2 Assay for human Activator Protein 1 (AP-1) (AID 2282931); settings: HepG2 Attagene cis-factorial AP-1 reporter mRNA; actives raise or lower the signal
Summary of the method: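 HepG2 cells transiently transfected with cis-element-driven multiplex reporter units; 24 h compound exposure. Reporter mRNA quantified by RT-PCR, FAM-labelled fragments resolved by capillary electrophoresis; bidirectional fit versus DMSO baseline.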

[11] = ATG_AP_2_CIS: Attagene CIS-FACTORIAL HepG2 Assay for human Activator Protein 2 (AP-2) (AID 2282932); settings: HepG2 AP-2 cis-reporter, Attagene transcription factor profiling; actives raise or lower the signal
Summary of the method: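 HepG2 cells transiently transfected with cis-element reporter units and exposed for 24 h. Reporter mRNA measured by RT-PCR, FAM labelling, HpaI digestion and capillary electrophoresis. Changes in either direction fitted relative to DMSO.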

[12] = ATG_BRE_CIS: Attagene CIS-FACTORIAL HepG2 Assay for human Bone Morphogenetic Protein (BMP) Response Element (BRE) (AID 2282933); settings: HepG2 BMP response element reporter, Attagene transcription factor profiling; actives raise or lower the signal
Summary of the method: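 Read-out: reporter mRNA induction quantified by RT-PCR and capillary electrophoresis after 24 h chemical exposure of transfected HepG2 cells. Endogenous factor activity on the BMP response element; gain or loss fitted against DMSO baseline.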

[13] = target: Retinoic acid receptor alpha (Homo sapiens) (UniProt P10276); experiment: ATG_DR5_RAR_CIS: Attagene CIS-FACTORIAL HepG2 Assay for human Retinoic Acid Receptor Alpha (RARE), DR5 submotif (AID 2282934); settings: HepG2 Attagene cis-factorial RARE DR5 reporter, mRNA; actives raise or lower the signal
Retinoic acid receptor alpha (Homo sapiens), sequence (P10276 whole entry, looked up): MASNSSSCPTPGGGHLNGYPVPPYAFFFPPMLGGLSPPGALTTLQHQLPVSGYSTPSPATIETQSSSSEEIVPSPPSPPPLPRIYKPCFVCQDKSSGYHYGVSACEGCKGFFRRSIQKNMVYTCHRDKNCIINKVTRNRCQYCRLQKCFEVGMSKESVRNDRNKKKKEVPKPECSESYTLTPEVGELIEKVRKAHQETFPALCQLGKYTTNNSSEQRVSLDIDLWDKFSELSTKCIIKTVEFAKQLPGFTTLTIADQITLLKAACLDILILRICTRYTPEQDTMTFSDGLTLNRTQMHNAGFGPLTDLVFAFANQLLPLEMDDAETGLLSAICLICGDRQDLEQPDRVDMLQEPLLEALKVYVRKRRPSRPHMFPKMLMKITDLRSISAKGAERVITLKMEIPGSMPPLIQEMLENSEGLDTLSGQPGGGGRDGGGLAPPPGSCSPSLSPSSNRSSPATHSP
Summary of the method: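 HepG2 cells transiently transfected with multiplexed reporter units; DR5 cis-element drives reporter through endogenous transcription factors. After 24 h dosing, reporter mRNA quantified by RT-PCR, fluorescent labeling, HpaI digestion and capillary electrophoresis; bidirectional fitting versus DMSO.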

[14] = target: Transcription factor E2F1 (Homo sapiens) (UniProt Q01094); experiment: ATG_E2F_CIS: Attagene CIS-FACTORIAL HepG2 Assay for human E2F Transcription Factor 1 (AID 2282935); settings: HepG2 Attagene cis-reporter, E2F reporter RNA transcripts; actives raise or lower the signal
Transcription factor E2F1 (Homo sapiens), sequence (Q01094 whole entry, looked up): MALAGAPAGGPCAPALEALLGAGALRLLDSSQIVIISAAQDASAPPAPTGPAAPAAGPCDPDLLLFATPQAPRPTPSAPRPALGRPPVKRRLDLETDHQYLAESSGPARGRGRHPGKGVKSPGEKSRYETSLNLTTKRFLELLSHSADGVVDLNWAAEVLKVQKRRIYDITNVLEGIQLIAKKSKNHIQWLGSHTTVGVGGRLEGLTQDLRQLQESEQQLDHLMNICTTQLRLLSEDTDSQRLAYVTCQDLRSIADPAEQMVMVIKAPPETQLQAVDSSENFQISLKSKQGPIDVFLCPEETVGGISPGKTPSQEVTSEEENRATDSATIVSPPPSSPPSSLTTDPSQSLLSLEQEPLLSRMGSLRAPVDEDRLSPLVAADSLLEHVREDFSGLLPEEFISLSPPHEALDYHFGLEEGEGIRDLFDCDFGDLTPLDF
Summary of the method: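 Endogenous E2F1 activity read through cis-promoter reporter units transfected into HepG2. After 24 h compound treatment, reporter mRNA measured by RT-PCR, HpaI digestion and capillary electrophoresis. Bidirectional fit versus DMSO.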

[15] = ATG_E_Box_CIS: Attagene CIS-FACTORIAL HepG2 Assay for human Enhancer Box (E-box) (AID 2282936); settings: HepG2 E-box cis-reporter transcription, actives raise or lower the signal
Summary of the method: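 HepG2 cells transiently transfected with multiplexed cis-element reporter units, dosed 24 h; reporter mRNA quantified by RT-PCR, 6-FAM labelling, HpaI digestion and capillary electrophoresis. E-box (USF1) signal fitted bidirectionally vs DMSO.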

[16] = APR_HepG2_p53Act_72hr: Apredica 72-hour HepG2 Assay for p53 Activation (AID 2282923); settings: high-content imaging, actives raise or lower the signal;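 also: average cellular p53 protein immunofluorescence intensity in HepG2 cells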
Summary of the method: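 10-pt conc. 0.39–200 uM, duplicate, 0.5% DMSO; 72 hr exposure; 3.7% formaldehyde fix, 0.5% Triton perm; sheep anti-p53/Cy5 + Hoechst; ArrayScan 20x, 6 images/well; gain/loss fit vs DMSO.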

[17] = APR_HepG2_MitoMass_72hr: Apredica 72-hour HepG2 Assay for Mitochondrial Mass (AID 2282924); settings: high-content imaging, actives raise or lower the signal;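 also: MitoTracker Red CMXRos stain intensity per cell imaged as mitochondrial mass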
Summary of the method: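 HepG2 cells dosed 72 hr at 0.39–200 uM (0.5% DMSO), in duplicate. MitoTracker Red CMXRos 250 nM loaded 30 min before formaldehyde fixation; high-content fluorescence imaging, bidirectional fit versus DMSO.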

[18] = ATG_CRE_CIS: Attagene CIS-FACTORIAL HepG2 Assay for human cAMP Responsive Element (CRE) binding protein 3 (AID 2282926); settings: HepG2 CRE cis-reporter, Attagene multiplexed mRNA; actives raise or lower the signal
Summary of the method: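 Human liver HepG2, transient MRTU transfection, 24 h compound exposure. Total RNA → oligo(dT) RT → PCR → 6-FAM primer extension → HpaI cut → CE. Activity called both directions vs DMSO.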

[19] = APR_HepG2_P-H2AX_24hr: Apredica 24-hour HepG2 Assay for H2AX Phosphorylation (AID 2282920); settings: high-content imaging, actives raise or lower the signal
Summary of the method: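 HepG2, 24 hr, cpd 0.39–200 uM (10 conc, duplicate), DMSO 0.5% v/v final. Fix 3.7% formaldehyde, Triton X-100 permeabilize, anti-phospho-H2A.x 1:200 + Hoechst 2 ug/mL. Imaged, bidirectional fit vs DMSO.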

Measured: AC50

CCOC(=O)C(C)Oc1ccc(Oc2cnc3cc(Cl)ccc3n2)cc1 (stereo not given)
active: [1] 13.6 µM | [2] 95.1 µM
not listed: [16] | [17] | [18] | [19]
inactive: all other assays above

CSC(=O)c1cccc2nnsc12
not listed: [15] | [19]
inactive: all other assays above

COC(=O)c1ccc(CNS(C)(=O)=O)cc1S(=O)(=O)NC(=O)Nc1nc(OC)cc(OC)n1
not listed: [15] | [17] | [18] | [19]
inactive: all other assays above

CCCOC(=O)c1ccc(C(=O)OCCC)nc1
not listed: [15] | [17] | [18]
inactive: all other assays above

CCOC(=O)[C@H](C)Oc1ccc(Oc2nc3ccc(Cl)cc3o2)cc1
not listed: [15] | [19]
inactive: all other assays above

C#C[C@]1(O)CC[C@H]2[C@@H]3CCC4=CC(=O)CC[C@@H]4[C@H]3CC[C@@]21CC
not listed: [13] | [15] | [18] | [19]
inactive: all other assays above

C=CCOC(Cn1ccnc1)c1ccc(Cl)cc1Cl (stereo not given)
active: [2] 43.1 µM | [6] 12.4 µM | [7] 33 µM | [8] 76.1 µM | [10] 50 µM | [11] 50 µM | [12] 33.7 µM
not listed: [13] | [17] | [18] | [19]
inactive: all other assays above
